# Compound activity deposited in PubChem by NMMLSC.
# Bead autofluor: counter-screen for toxin protease inhibitors: compound fluorescence; compound autofluorescence counterscreen, microsphere flow cytometry; hits give high values; fluorescence intensity (no concentration beside the values); 360,000 tested, 3.1% active; AID 624483; in the data active means fluorescence intensity above about 16000; inconclusive means no clear call, values can overlap the other calls
# BoNT F protease: inhibitors of Botulinum neurotoxin F light chain protease; inhibition, % at 10 µM; 360,000 tested, 0.22% active; Multiplex microsphere protease cleavage assay, flow cytometry; in the data active means inhibition above about 35%, passing the limit was not always enough; inconclusive means no clear call, values can overlap the other calls; further: plate controls were buffer without enzyme for full effect and enzyme alone for no effect
# Anthrax LF inh2: anthrax lethal factor protease inhibition | P15917 | multiplex microsphere protease cleavage assay, LF | inhibition, % at 10 µM | 360,000 tested, 0.12% active | AID 588501; further: plate controls were buffer without enzyme for full effect and enzyme alone for no effect
# BoNT-A LC inh2: inhibitors of Botulinum neurotoxin A light chain protease; multiplex microsphere protease substrate cleavage, flow cytometry; inhibition, % at 10 µM; 360,000 tested, 0.17% active; AID 588499; further: plate controls were buffer without enzyme for full effect and enzyme alone for no effect
# An asterisk follows results filed as active; ? = inconclusive. Shown are actives, neighbours in structure and some others; about 3.5% of the full set was active somewhere. Unless noted, no stated cut-off is given here; in the data, active means inhibition above about 30%; inconclusive means no clear call, values can overlap the other calls; inactive means below that.
SMILES,Bead autofluor,BoNT F protease,Anthrax LF inh2,BoNT-A LC inh2
O=C(/C=C/[C@H]1O[C@@H](n2cnc3c(NC(=O)c4ccccc4)ncnc32)[C@H](O)[C@@H]1O)NCC1CCCCC1,5286,-8.6,-5.8,0.1
O=C(CSCc1ccccc1Cl)Nc1ccc2c(c1)OCCO2,20949*,6.4,-3.2,?
CN1CCN(C2=C(Cl)C(=O)C(c3cnc(N4CCCCC4)s3)=C(Cl)C2=O)CC1,19751*,-22.9,-8.0,4.4
Cc1nc(CC(=O)N2CCN(c3cccc(C)c3C)CC2)cs1,20386*,-5.7,2.4,-1.4
O=C(NC(=O)c1cccc(OC(F)(F)C(F)F)c1)OC1CCS(=O)(=O)C1 (centres undefined),24101*,0.8,1.4,-0.4
O=C1C(=O)N(c2cccc(Cl)c2)C(c2ccccc2[N+](=O)[O-])/C1=C(\O)c1ccccc1 (centres undefined),21218*,-0.2,-0.3,-1.9
Cc1c(C)c2cc(Cl)c(O)c(CN3CCN(C)CC3)c2oc1=O,3895,-9.1,0.8,1.1
Cc1cnc(C(=O)Nc2ccc(C(C)C)cc2)cn1,3899,-2.2,-1.3,-0.2
Cc1ccc(NC(=O)Nc2ccc(F)c(Cl)c2)cc1,5882,-4.2,-13.4,0.2
C(=N\Nc1nc(-c2ccccc2)cs1)/c1cccnc1,23863*,-9.9,-5.9,-4.9
COc1cc(Nc2ccn3nccc3n2)cc(OC)c1OC,3742,-5.6,-5.0,-0.3
Cc1ccc(/C(C#N)=C\c2ccc(N3CCOCC3)o2)cc1,10448,-11.4,-4.5,-2.4
Cc1snc(S(=O)(=O)Cc2ccccc2Cl)c1C#N,21018*,-1.1,-3.0,-0.7
CCNc1nc(NC(C)C)nc(OCCNS(=O)(=O)c2cc(C)ccc2C)n1,2991,-0.2,-3.8,-0.5
COc1cc2c(cc1OC)C(O)=CC(=O)C2=O,3567,-2.7,-3.1,-0.2
N#Cc1ccccc1Cn1cc(C(=O)C2CC2)c2ccccc21,3213,-15.5,0.4,0.8
O=C(Nc1cc(C(F)(F)F)ccc1N1CCCCC1)C1=COCCO1,3866,2.3,0.5,-0.2
CCc1ccc(C(=O)c2oc3nc(C)cc(C)c3c2N)cc1,20259*,-3.4,-5.0,-2.6
O=C(NC1(C(F)(F)F)NC(=O)N(Cc2cccnc2)C1=O)c1ccccc1 (centres undefined),20881*,-6.5,-2.2,-4.2
CCOc1ccc(C(=O)N2CCn3c2nc2ccccc23)cc1,5440,-4.2,2.9,-0.9
O=C1NC(=O)N(Cc2cccs2)C(=O)/C1=C/c1ccc(N2CCOCC2)cc1,3175,-9.0,-8.9,0.0
CCOc1cc(NC(=S)Nc2cccc(OC)c2)c(OCC)cc1NC(=O)c1ccc(C)cc1,5883,-3.3,2.1,0.1
COc1ccc(-c2c[n+]3c4n2CCCCC4=C(c2ccc(Br)cc2)C3)cc1,22490*,-15.8,1.9,?
CCC(=O)NC(c1ccc([N+](=O)[O-])cc1)c1c(O)ccc2ccccc12 (centres undefined),24260*,-5.3,-2.9,?
CCOC(=O)c1c(C)c(C(=O)N2CCCCCC2)c(C)n1CC,20617*,0.0,-0.1,?
SMILES,Bead autofluor,BoNT F protease,Anthrax LF inh2,BoNT-A LC inh2
COc1ccccc1-c1nn2c(-c3ccco3)nnc2s1,21284*,4.3,1.6,3.4
CCc1ccccc1NC(=O)CN(C)C(=O)c1cccc(S(=O)(=O)N2CCCCCC2)c1,5427,0.6,-3.8,-1.9
Cc1ccc(C)c(NC(=O)CN(C)C(=O)c2ccc(COc3ccccc3)cc2)c1,3426,0.3,-1.3,0.2
CN(c1ccccc1C(=O)N1CCc2ccccc2C1)S(C)(=O)=O,22577*,-0.4,-4.3,-0.2
CC1=CCC(C(=O)O)(C(=O)N/N=C/c2cccnc2)C(c2ccccc2)C1 (centres undefined),3835,-10.2,-4.9,-1.9
CCCNC(=O)N(C)C[C@@H]1Oc2ncc(-c3ccncc3)cc2C(=O)N([C@H](C)CO)C[C@@H]1C,3386,-1.6,-2.0,0.3
CCNc1oc(-c2ccc(OC)cc2)nc1S(=O)(=O)c1ccc(Br)cc1,21449*,-6.6,-1.0,?
COC(=O)c1c(NC(=O)CCCC(=O)O)sc2c1CCC2,22669*,0.7,-0.3,-0.7
O=C(Nc1ccccc1Cl)c1cccc(NC(=O)C2C3CC4OC(=O)C2C4C3)c1 (centres undefined),23034*,0.3,3.4,0.6
CCOc1ccc2[nH]c(=S)[nH]c2c1,4344,-9.0,-0.7,-0.5
COc1ccc(Cc2nc3ccc(C(=O)N(C)Cc4nccn4C)cc3o2)cc1,3693,-3.0,1.9,-0.1
COCCN1C[C@@H](CO)O[C@@H](n2cnc3c(NCCCO)ncnc32)C1,3622,-6.6,0.4,0.4
